According to PubChem BioAssay (EPA / NIEHS):
Records with an inconclusive call do not appear. Calls of active or inactive are those of the source. How the source made its calls: active means hit-call score of the fitted dose curve at least 0.9, where 1 is the maximum; inconclusive means response in the unintended direction; inactive means score below 0.9.

target: Ratio of Nucleoli Translocation and Cytoplasm, AR (gene 367) (UniProt P10275); experiment: UPITT_HCI_U2OS_AR_TIF2_Nucleoli_Cytoplasm_Ratio_Antagonist: University of Pittsburgh U2OS Androgen Receptor-Transcriptional Intermediary Factor 2 (AR-TIF2) Antagonism High Content Imaging Assay for Ratio of Nucleoli Translocation and Cytoplasm (AID 2283999);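 further: antagonists lower the DHT-driven ratio of nucleolar to cytoplasmic red signal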
Sequence (P10275 whole entry, looked up, the tested form may be a part): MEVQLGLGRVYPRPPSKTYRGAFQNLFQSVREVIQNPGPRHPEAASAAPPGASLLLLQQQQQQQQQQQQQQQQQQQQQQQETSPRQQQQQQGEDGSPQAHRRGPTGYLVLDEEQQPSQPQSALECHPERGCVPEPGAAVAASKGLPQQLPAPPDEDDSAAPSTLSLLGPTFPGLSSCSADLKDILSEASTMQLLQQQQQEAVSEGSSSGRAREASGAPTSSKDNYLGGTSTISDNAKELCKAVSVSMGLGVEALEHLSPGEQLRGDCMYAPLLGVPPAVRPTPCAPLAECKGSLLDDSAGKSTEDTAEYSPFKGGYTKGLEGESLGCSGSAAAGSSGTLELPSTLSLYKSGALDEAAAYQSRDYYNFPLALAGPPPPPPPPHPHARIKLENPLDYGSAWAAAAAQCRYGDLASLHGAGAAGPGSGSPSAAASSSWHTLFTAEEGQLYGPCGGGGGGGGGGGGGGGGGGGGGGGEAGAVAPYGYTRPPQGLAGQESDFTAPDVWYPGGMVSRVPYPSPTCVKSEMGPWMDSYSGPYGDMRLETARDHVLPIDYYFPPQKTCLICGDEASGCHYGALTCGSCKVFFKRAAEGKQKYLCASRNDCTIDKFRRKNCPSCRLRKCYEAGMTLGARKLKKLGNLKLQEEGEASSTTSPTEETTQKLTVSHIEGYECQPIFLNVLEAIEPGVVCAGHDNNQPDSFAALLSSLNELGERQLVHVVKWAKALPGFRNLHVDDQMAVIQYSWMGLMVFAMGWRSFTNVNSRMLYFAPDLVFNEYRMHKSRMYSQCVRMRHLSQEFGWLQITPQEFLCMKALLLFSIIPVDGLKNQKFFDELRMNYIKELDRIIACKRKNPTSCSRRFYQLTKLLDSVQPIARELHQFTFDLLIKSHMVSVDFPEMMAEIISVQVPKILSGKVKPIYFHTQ
Source text: UPITT_AR_TIF2_PPIB is a cell-based, high-content imaging assay that uses U2OS, a human osteosarcoma cell line, expressing a human androgen receptor fused to red fluorescent protein and the coactivator TIF2 fused to green fluorescent protein. UPITT_HCI_U2OS_AR_TIF2_Nucleoli_Cytoplasm_Ratio_Antagonist is one of four assay components measured from the UPITT_AR_TIF2_PPIB assay. It is designed to make measurements of the ratio of red fluorescence localized in the nucleolar region of the cell nucleus to red fluorescence localized in the cytoplasm as detected with high-content fluorescent imaging.Data from the assay component UPITT_HCI_U2OS_AR_TIF2_Nucleoli_Cytoplasm_Ratio_Antagonist was analyzed into 1 assay endpoint. This assay endpoint, UPITT_HCI_U2OS_AR_TIF2_Nucleoli_Cytoplasm_Ratio_Antagonist, was analyzed in the positive analysis fitting direction relative to DHT as the baseline of activity. Using a type of binding reporter, measures of receptor for loss-of-signal activity can be used to understand the binding at the pathway-level as it relates to the gene AR.
Daughter plates containing 2 uL of 10 mM compounds in DMSO were prepared and replicated from the 384-well Library of Pharmacologically Active Compounds (LOPAC) master plates using the Bravo outfitted with a 384-well transfer head. Aluminum adhesive plate seals were applied with an Abgene Seal-IT 100 (Rochester, NY) plate sealer, and the plates were stored at -20 C in a Matrical MatriMinistore (Spokane, WA) automated compound storage and retrieval system. For screening, LOPAC daughter plates were withdrawn from -20C storage, thawed to ambient temperature, centrifuged 1-2 min at 50 g, and the plate seals were removed before the transfer of 98 uL of serum-free tissue culture medium (SFM) into wells using the BioTek Microflo liquid handler (BioTek, Winooski, VT) to generate a 200 uM intermediate stock concentration of library compounds (2.0% DMSO). The diluted compounds were mixed by repeated aspiration and dispensation using a 384-well P30 dispensing head on the Evolution P3 (EP3) liquid handling platform (PerkinElmer, Waltham, MA) and then 5 uL of diluted compounds was transferred to the wells of assay plates. In the LOPAC screen, compounds were individually tested at a final concentration of 20 uM (0.2% DMSO). After the diluted compounds had been transferred from the daughter plates to the primary HCS assay plates, aluminum adhesive plate seals were applied and the diluted daughter plates were stored frozen at -20C. To confirm active compounds identified in the primary screen, we withdrew the LOPAC daughter plates containing the 200 uM intermediate concentration of library compounds (2.0% DMSO) from -20C storage, thawed them to ambient temperature, centrifuged them for 1-2 min at 50 g, and removed the plate seals. A work list was generated to direct the Multiprobe Janus liquid handling platform (PerkinElmer) to cherry pick 75 uL from the wells of the diluted daughter plates that were flagged active in the primary screen and to reformat these into a 384-well plate hit confirmation daughter plate. Five microliters of primary HCS active compounds was then transferred into triplicate wells of assay plates using a 384-well P30 dispensing head on the Evolution P3 (EP3) liquid handling platform (PerkinElmer). […] Daughter plates containing 2 uL of the serially diluted compounds in DMSO were prepared and replicated from the 384-well serial dilution master plates using the Bravo outfitted with a 384-well transfer head. Aluminum adhesive plate seals were applied and plates were stored at -20C. For testing in the bioassays, daughter plates were withdrawn from -20C storage, thawed to ambient temperature, centrifuged for 1-2 min at 50 g, and the plate seals were removed before the transfer of 38 uL of SFM into wells using the BioTek Microflo liquid handler (BioTek) to generate an intermediate stock concentration of library compounds ranging from 1.95 to 500 uM (5.0% DMSO). […]

outcome, inactive:
CCCCc1ccc2ccccc2c1S(=O)(=O)O
CCCCCCC(C)(C)C(=O)O
COc1cc([N+](=O)[O-])ccc1N
O=C(NCc1ncc(C(F)(F)F)cc1Cl)c1c(Cl)cccc1Cl
Cc1cc(C(=C2C=CC(=Nc3ccc(S(=O)(=O)O)cc3)C=C2)c2ccc(Nc3ccc(S(=O)(=O)O)cc3)cc2)cc(S(=O)(=O)O)c1N
CC(O)COc1ccccc1 (stereo unspecified)
CCCCCCc1ccc(N)cc1
O=C(c1ccccc1)c1ccccc1
CC1COCc2cc3c(cc21)C(C)(C)C(C)C3(C)C (stereo unspecified)

AC50, active:
NC(=NCCCCCCN=C(N)/N=C(\N)Nc1ccc(Cl)cc1)/N=C(\N)Nc1ccc(Cl)cc1 11.6 µM
CCCCCc1ccc(O)cc1 86.1 µM
